Pyk2 oligo antag: antagonists of human Pyk2 oligomerization | Q14289 | Q293 cells, Pyk2 FERM NanoBiT luminescence; active compounds read low | z-score (the deposit names both 25 µM and 10 µM) | 99,000 tested, 0.83% active | AID 1347419;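 active means Z-score of -3 or lower, scaled per plate to the spread of control and sample wells; inactive means z-score above -3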;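 further: negative z-score means lost luminescence so less FERM oligomerization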
D1 mod: allosteric modulators of human D1 dopamine receptor; P21728; HEK293 D1, CRE-luciferase, dopamine EC30 potentiation; actives deviate in either direction; B-score at 10 µM; 58,000 tested, 5.9% active; AID 641;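 active means luminescence count or its row- and column-corrected plate score outside the 99.7% band of the plate's sample wells, on either side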
Mac1 fbg inh: inhibitors of human CD11b/CD18 binding to fibrinogen; K562 CD11b/CD18 adhesion to fibrinogen, ATPlite luminescence; Mn2+ added to activate the integrin; P05107+P11215; inhibition, % at 10 µM; AID 1497; 93,000 tested, 0.54% active;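 active means primary inhibition of 50% or more at 10 µM, then 40% or more on retest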
FAK blocker: blocks human focal adhesion kinase activity | Q05397 | biochemical FAK kinase activity assay | inhibition, %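 (tested at 7 µM)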 | 97,000 tested, 0.84% active;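 further: 0% = DMSO and 100% = reference compound high control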
Target sequence (Q05397 whole entry, looked up): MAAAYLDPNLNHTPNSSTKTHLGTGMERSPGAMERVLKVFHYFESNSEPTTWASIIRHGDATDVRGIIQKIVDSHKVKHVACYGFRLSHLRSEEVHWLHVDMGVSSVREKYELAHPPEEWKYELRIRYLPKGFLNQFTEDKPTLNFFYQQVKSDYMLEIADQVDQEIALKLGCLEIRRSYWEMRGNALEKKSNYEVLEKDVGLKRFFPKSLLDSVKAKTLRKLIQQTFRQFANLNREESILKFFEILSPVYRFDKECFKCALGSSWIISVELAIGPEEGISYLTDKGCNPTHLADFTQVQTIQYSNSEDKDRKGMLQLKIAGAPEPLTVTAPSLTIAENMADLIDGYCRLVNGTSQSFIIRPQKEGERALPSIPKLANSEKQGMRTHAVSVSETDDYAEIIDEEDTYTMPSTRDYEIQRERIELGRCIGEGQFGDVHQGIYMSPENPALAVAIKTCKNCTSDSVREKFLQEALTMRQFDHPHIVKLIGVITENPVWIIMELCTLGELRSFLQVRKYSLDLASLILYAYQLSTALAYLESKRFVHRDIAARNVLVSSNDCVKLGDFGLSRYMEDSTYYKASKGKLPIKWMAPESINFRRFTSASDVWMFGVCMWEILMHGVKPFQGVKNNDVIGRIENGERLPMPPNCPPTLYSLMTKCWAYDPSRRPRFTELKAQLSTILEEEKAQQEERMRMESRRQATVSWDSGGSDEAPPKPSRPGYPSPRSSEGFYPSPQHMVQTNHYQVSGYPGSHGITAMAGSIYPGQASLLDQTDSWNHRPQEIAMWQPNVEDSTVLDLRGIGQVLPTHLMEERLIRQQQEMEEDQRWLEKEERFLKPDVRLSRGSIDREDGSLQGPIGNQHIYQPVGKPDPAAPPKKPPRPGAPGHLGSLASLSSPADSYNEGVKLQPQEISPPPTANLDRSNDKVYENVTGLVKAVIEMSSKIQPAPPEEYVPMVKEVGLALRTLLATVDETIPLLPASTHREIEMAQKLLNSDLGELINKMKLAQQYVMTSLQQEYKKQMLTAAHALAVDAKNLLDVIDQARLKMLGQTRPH
CD11b adhes enh: increases human CD11b/CD18 adhesion to fibrinogen; P05107+P11215; AID 1499; K562 CD11b/CD18 adhesion to fibrinogen, ATPlite luminescence; activation, % at 10 µM; 93,000 tested, 0.07% active;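 active means 10 µM primary screen giving 50% or more activity, confirmed by 40% or more on retest at that dose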
hDAT+cocaine: human DAT dopamine uptake with cocaine, either direction; B-score at 10 µM; LLC-PK1 hDAT cells, [14C]-dopamine uptake with cocaine IC80; actives deviate in either direction; 110,000 tested, 1.3% active; AID 449768; Q01959;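 active means Z score or B-score, a plate-position-corrected score, falls beyond the plate's 99.7% confidence bounds, in either direction; inactive means both scores lie inside the 99.7% bounds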;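 further: scored against the spread of the other compound wells on the same plate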
FAK inh confirm: confirmation of human focal adhesion kinase (FAK) inhibitors. shares compounds with FAK blocker. FAK kinase biochemical inhibition assay. inhibition, % at 7 µM. 750 tested, 28% active
* hit, by the source's call; . = no result shown. The entries come from a sample that favours hits as a whole. Unless noted, no stated cut-off is given here; in the data, active means inhibition above about 19%; inactive means the rest.

SMILES	Pyk2 oligo antag	D1 mod	Mac1 fbg inh	FAK blocker	CD11b adhes enh	hDAT+cocaine	FAK inh confirm
N#Cc1cc2ccc(N3CCOCC3)cc2cc1C#N	-2	0.047	-5.6	22.7*	6.2	-0.633	0.2
Cc1n[nH]c(C)c1CCCOc1ccccc1	-0.06	.	12.9	50.4*	-5.7	0.298	3.4
COc1ccc(C(=O)O/N=C(\C)c2ccccc2)cc1	1.86	.	28.8	-0.1	-5.9	0.00214	.
CC(C)Cc1nc2sc3c(=O)n(N)cnc3c2c2c1COC(C)(C)C2	.	.	3.1	.	-2.7	.	.
Cc1cc(C)n(Cc2ccc(NC(=O)c3c([N+](=O)[O-])c(C)nn3C)cc2)n1	1.3	.	10.9	-0.4	0.7	0.0953	.
Cc1ccccc1NC1=C/C(=N\S(=O)(=O)c2cccs2)c2ccccc2C1=O	-3.98*	.	26.1	42.1*	-5.9	-0.505	32.5*
Cc1ccc(N2CC(C(=O)Nc3ccc4c(c3)OCO4)CC2=O)cc1 (configuration not stated)	-0.03	0.0963	7.3	40.5*	-0.1	-1.44	2.0
Cc1nc(CSc2ccc(Cl)cc2)cc(NCc2ccccc2)n1	-0.84	.	-8.7	0.2	-2.7	0.31	.
c1coc(-c2nc(-c3ccco3)c(-c3ccco3)nc2-c2ccco2)c1	0.64	0.562	-3.9	99.4*	-4.3	0.79	2.7
c1ccc(-c2nc(CSc3nnnn3-c3ccccc3)cs2)cc1	-2.4	0.361	0.9	7.9	4.6	0.571	.
COc1ccc(Nc2nc(NCCO)nc(OC)n2)cc1	1.56	.	4.7	-0.5	-4.6	-0.573	.
FC(F)(F)C(Oc1nc(Nc2ccc(Cl)cc2)nc(N2CCOCC2)n1)C(F)(F)F	0.42	.	.	0.8	.	-0.375	.
Cc1ccc(S(=O)(=O)N2CCN(Cc3nc4sc(C)c(C)c4c(=O)[nH]3)CC2)cc1	1.1	.	4.6	0.9	-6.4	0.0369	.
COCCNC(=O)NC1(C(F)(F)F)Oc2ccc(Cl)cc2O1 (configuration not stated)	0.11	0.114	-5.1	0.7	-0.9	-2.66	.
CSc1ccc(Cl)c(C(=O)Nc2ccc(OCC(N)=O)cc2)c1	-0.48	.	-7.8	2.5	3.4	-0.0156	.
O=C(/C=C/c1ccc(O)cc1)c1ccc(NC2=C(N3CCCCC3)C(=O)c3ccccc3C2=O)cc1	-1	.	23.8	30.5*	13.1	2.38	2.4
CC(Sc1nnc(Cc2cccs2)n1C1CCCCC1)C(N)=O (configuration not stated)	1.67	.	-11.7	26.3*	6.6	-0.0276	-1.2
O=C1Nc2ccc(S(=O)(=O)NCc3ccco3)c3cccc1c23	1.15	0.188	.	19.4*	.	-0.875	0.6
CC1(C)c2[nH]c3ccccc3c2C[C@@H]2C(=O)N(Cc3ccccc3)C(=O)N21	.	.	.	.	.	0.492	.
Cc1n[nH]c(C)c1CCc1nc2c3ccccc3nc(SCC(=O)Nc3ccccc3F)n2n1	-1.24	.	-18.9	21.1*	18.1	0.0276	15.8
Cc1c(N2C(=O)c3ccc4c5c(ccc(c35)C2=O)CC4)c(=O)n(-c2ccccc2)n1C	0.22	0.297	-33.1	70.0*	62.4	-0.746	40.7*
CCc1ccc2c(c1)CCCN2C(=O)c1ccccc1C(=O)O	-0.09	0.236	-20.7	22.5*	0.6	0.441	3.2
CC(=O)N1CCN(c2ccc(Nc3ncnc4c3oc3ccccc34)cc2)CC1	0.4	0.296	39.9	23.8*	2.0	0.505	16.3
O=C(COc1ccc(S(=O)(=O)N2CCCC2)cc1)NCCC1=CCCCC1	0.94	-0.00602	6.3	23.2*	-1.3	0.739	0.7
Clc1ccc2[nH]cc(-c3nnnn3-c3ccccc3)c2c1	-2.08	.	.	32.7*	.	-0.225	19.9*
SMILES	Pyk2 oligo antag	D1 mod	Mac1 fbg inh	FAK blocker	CD11b adhes enh	hDAT+cocaine	FAK inh confirm
CCCCCC(=O)NC(NC(=S)N1CCOCC1)C(Cl)(Cl)Cl (configuration not stated)	-1	.	.	-2.3	.	-1.02	.
O=C(CN1CCOCC1)N1CCN(C(=O)CN2CCOCC2)CC1	.	0.151	.	1.2	.	.	.
CC1(C)Cc2nc3sc4c(=O)n(CC(N)=O)cnc4c3cc2CO1	-0.1	.	7.8	5.3	-6.9	.	.
CCOC(=O)Cc1csc(NC(=O)CCCCCN2C(=O)c3ccccc3C2=O)n1	-0.5	.	.	3.3	.	-0.479	.
COC(=O)c1c(NC(=O)Cc2cccs2)sc2c1CCCC2	0.13	2.74*	9.4	20.7*	7.5	-0.0128	8.2
CCN1C(=O)N(c2ccc(Cl)cc2)C(C)=CC1(C)C	1.27	.	-2.5	4.1	1.9	0.239	.
Cc1cc(C)n2nc(C(=O)OCCOc3ccc(F)cc3)nc2n1	-0.81	.	3.7	-1.4	-0.7	0.0749	.
COC1(c2cc(-c3ccccc3)nc(N)n2)CCCCC1	-2.41	0.368	24.8	1.6	-2.3	-0.00977	.
O=C(N1CCOCC1)N1c2ccccc2Sc2ccccc21	-1.97	.	.	40.3*	.	0.0329	2.0
CN1c2ccccc2C(C)(C)C12C=Nc1c(cc(N3CCOCC3)c3ccccc13)O2 (configuration not stated)	-1.3	.	.	39.9*	.	0.34	-1.8
CC(C)CCNC(=O)CN(Cc1ccc2c(c1)OCO2)C(=O)Cn1nnc(-c2cccs2)n1	-1.42	-1.25	1.8	-0.9	-1.3	2.63	.
COc1ccc2nc(-c3ccco3)c(-c3ccco3)nc2c1	-0.19	.	10.3	66.5*	-2.6	0.664	2.9
CCOC(=O)CNC(=O)C(CC(C)C)NC(=O)C1CCCCC1 (configuration not stated)	0.8	.	-0.4	-1.2	-3.6	-0.0216	.
COc1ccc(CN(C(=S)Nc2ccccc2)C2CC(=O)N(c3ccc(Cl)cc3)C2=O)cc1 (configuration not stated)	-0.37	.	-7.5	87.3*	21.2	-0.0206	1.0
COc1ccc(-c2nc(-c3ccccc3)c(-c3cccs3)[nH]2)cc1OC	-2.03	.	0.6	24.1*	-2.0	1.89	17.0
O=C(c1ccc2nc(N3CCOCC3)sc2c1)N1CCCC1	.	2.28	3.5	.	-2.2	-0.378	.
Cc1ccc(C(=O)COC(=O)C2CC(=O)N(c3nc(-c4ccccc4)cs3)C2)cc1 (configuration not stated)	1.6	.	1.0	3.6	-0.7	0.6	.
CCOc1ccc(N=C2NC(=O)S/C2=C\c2ccc(Cl)cc2)cc1	0.42	.	2.3	33.5*	-6.9	0.013	51.0*
CC1=CC(C)(C)N(S(=O)(=O)c2ccc(F)cc2)c2ccc(C)cc21	-0.42	.	36.1	4.4	-2.8	-0.94	.
c1ccc(-n2cnc3cc(NCc4cccs4)ccc32)cc1	0.72	.	.	22.8*	.	-2.14	7.9
Cc1sc2nc(C3CC3)nc(SCC(=O)NCc3ccco3)c2c1C	-0.74	0.757	12.8	30.7*	-1.2	-0.0623	9.6
Clc1ccc(OCc2nn3c(-c4ccco4)nnc3s2)c(Cl)c1	0.36	0.437	-1.5	38.8*	29.0	-0.829	18.5
COc1ccc(-c2csc(NC(CO)c3nc4ccccc4n3Cc3ccc(C)cc3)n2)cc1 (configuration not stated)	.	.	.	.	.	0.00289	.
COc1ccc(-c2nc(-c3cccs3)c(-c3cccs3)[nH]2)cc1OC	0.35	.	12.6	22.0*	-3.1	-0.699	23.2*
